# Test results published in article PMC8384837, “Expanding the binding specificity for RNA recognition by a PUF domain”.
# Target: PUM1 PUF domain R3-GRS (Homo sapiens, UniProt Q14671 828-1176, C935G;Q939S)
# Assay: yeast three-hybrid, YBZ-1, SC-Leu-His + 0.5 mM 3-AT, 4 days
# Settings: tags: N-Gal4 AD-HA kept; label: inside an RPR1-promoter hybrid RNA with tandem MS2 sites; ssRNA
# Method in brief: (§1)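 The interaction score is the log change in how often each variant appears, from input to selection. Frequencies came from PCR-amplified, Illumina-sequenced repeat regions of Pumilio-1 PUF domain libraries grown in strain YBZ-1 (LexA–MS2 coat fusion, HIS3 reporter) alongside matching RNA elements. Input plates were SC-Leu and selection plates were SC-Leu-His + 0.5 mM 3-AT, each for four days, and the log2 calculation used a pseudocount of 1 where a variant was absent.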
row,Sequence,binding signal
1,GGCUAGAACUAGUGGAUCCCCCGGCGCCCGGCGGCUCGAGCCCGGGUAAGUGUAAUUAGUCUGCAUGCCGCCGGGCGCCAUGCCUGCAGGUCGACUCUAGAAAACAUG,1.26 log2 enrichment (interaction score)
2,GGCUAGAACUAGUGGAUCCCCCGGCGCCCGGCGGCUCGAGCCCGGGUAAGUGUAAAUAGUCUGCAUGCCGCCGGGCGCCAUGCCUGCAGGUCGACUCUAGAAAACAUG,2.84 log2 enrichment (interaction score)
3,GGCUAGAACUAGUGGAUCCCCCGGCGCCCGGCGGCUCGAGCCCGGGUAAGUGUAAGUAGUCUGCAUGCCGCCGGGCGCCAUGCCUGCAGGUCGACUCUAGAAAACAUG,1.73 log2 enrichment (interaction score)

# Target: PUM1 PUF domain R1-RSN (Homo sapiens, UniProt Q14671 828-1176, S863R;R864S;Q867N)
# Assay: as above
# Settings: tags: N-Gal4 AD-HA kept; label: inside an RPR1-promoter hybrid RNA with tandem MS2 sites; ssRNA
# Method in brief: as §1
row,Sequence,binding signal
1,GGCUAGAACUAGUGGAUCCCCCGGCGCCCGGCGGCUCGAGCCCGGGUAAGUGUAAAUGGUCUGCAUGCCGCCGGGCGCCAUGCCUGCAGGUCGACUCUAGAAAACAUG,2.27 log2 enrichment (interaction score)
2,GGCUAGAACUAGUGGAUCCCCCGGCGCCCGGCGGCUCGAGCCCGGGUAAGUGUAAAUUGUCUGCAUGCCGCCGGGCGCCAUGCCUGCAGGUCGACUCUAGAAAACAUG,4.41 log2 enrichment (interaction score)
3,GGCUAGAACUAGUGGAUCCCCCGGCGCCCGGCGGCUCGAGCCCGGGUAAGUGUAAAUCGUCUGCAUGCCGCCGGGCGCCAUGCCUGCAGGUCGACUCUAGAAAACAUG,5.16 log2 enrichment (interaction score)
